Whole data set: some 8,300 sequences, median “log2 fold change of degron read counts, EGFP-low vs EGFP+ sorted cells (limma voom), compound-induced degradation” near -1.1, cut for the highest 2% near 3.2. The entries come from a sample that favours the highest values as a whole.
T1: CRBN, Q96SW2
T1 chain: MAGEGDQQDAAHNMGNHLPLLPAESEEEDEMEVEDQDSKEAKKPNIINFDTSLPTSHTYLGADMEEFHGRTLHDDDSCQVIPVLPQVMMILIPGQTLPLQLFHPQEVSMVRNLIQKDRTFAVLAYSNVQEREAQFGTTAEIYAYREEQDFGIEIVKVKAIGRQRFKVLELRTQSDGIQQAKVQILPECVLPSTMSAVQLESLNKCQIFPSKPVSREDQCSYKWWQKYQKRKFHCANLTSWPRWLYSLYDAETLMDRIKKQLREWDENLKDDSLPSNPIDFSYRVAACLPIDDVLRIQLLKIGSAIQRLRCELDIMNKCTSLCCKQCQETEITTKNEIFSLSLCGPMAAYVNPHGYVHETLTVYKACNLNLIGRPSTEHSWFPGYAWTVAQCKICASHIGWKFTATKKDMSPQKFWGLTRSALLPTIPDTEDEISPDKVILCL


Biological target: T1, CRBN, Q96SW2
Assay: log2 fold change of degron read counts, EGFP-low vs EGFP+ sorted cells (limma voom), compound-induced degradation; higher = more compound-induced degradation of the degron-EGFP fusion; degrons are variants of IKZF1/3 zinc finger 2; compound dose not given here
Details: Jurkat, 18 h
[1] = compound: compound 19 (5-tert-butyl-thalidomide)
[2] = compound: compound 22 (5-morpholino-thalidomide)
[3] = compound: compound 33 (diphenyl IMiD analogue)
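Note: pooled lentiviral library of zinc finger degron-EGFP fusions in mCherry-positive Jurkat cells, FACS-sorted after compound exposure, with degron abundance counted by next-generation sequencing.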

Sequence | log2 fold change of degron read counts [1] | log2 fold change of degron read counts [2] | log2 fold change of degron read counts [3] | log2 fold change of degron read counts (compound: thalidomide)
FRCEICGRWFTQKGNLLRHIKL [46F_47R_49E_50I_52G_53R_54W_55F_67L_, Q9UKT9] | -2.31 | -2.38 | -1.89 | 0.776
FFCPICGHAFTQKGNLLRHIKL [46F_47F_49P_50I_52G_53H_54A_55F_67L_, Q9UKT9] | -0.981 | -1.5 | -0.604 | -1.29
FHCNQCGACFTQKGNLLRHIKL [46F_47H_49N_50Q_52G_53A_54C_55F_67L_, Q9UKT9] | -1.49 | -1.87 | -1.86 | -2.37
LRCNQCGFLCTQKGNLLRHIKL [46L_47R_49N_50Q_52G_53F_54L_55C_67L_, Q9UKT9] | -1.18 | -1.92 | -1.55 | -1.3
FLCSVCGHVFTQKGNLLRHIKL [46F_47L_49S_50V_52G_53H_54V_55F_67L_, Q9UKT9] | -2.42 | -2.11 | -2.5 | -2.18
FFCEQCGAAFTQKGNLLRHIKL [46F_47F_49E_50Q_52G_53A_54A_55F_67L_, Q9UKT9] | 0.842 | 1.01 | 0.32 | -1.11
FTCNQCGAMFTQKGNLLRHIKL [46F_47T_49N_50Q_52G_53A_54M_55F_67L_, Q9UKT9] | -2.5 | -2.41 | -1.29 | -1.58
FWCPQCGARFTQKGNLLRHIKL [46F_47W_49P_50Q_52G_53A_54R_55F_67L_, Q9UKT9] | 0.926 | 3.08 | 0.0765 | 0.0591
FGCEVCGAQFTQKGNLLRHIKL [46F_47G_49E_50V_52G_53A_54Q_55F_67L_, Q9UKT9] | 3.18 | 2.36 | 1.12 | 0.866
FTCEVCGAQFTQKGNLLRHIKL [46F_47T_49E_50V_52G_53A_54Q_55F_67L_, Q9UKT9] | -0.192 | 2.19 | 2.27 | 2.79
FFCEVCGAQFTQKGNLLRHIKL [46F_47F_49E_50V_52G_53A_54Q_55F_67L_, Q9UKT9] | 3.36 | 3.6 | 2.42 | 1.89
FCCNQCGREFTQKGNLLRHIKL [46F_47C_49N_50Q_52G_53R_54E_55F_67L_, Q9UKT9] | -3.21 | -3.01 | -3.16 | -3.5
FYCDVCGAIFTQKGNLLRHIKL [46F_47Y_49D_50V_52G_53A_54I_55F_67L_, Q9UKT9] | 0.745 | 0.688 | -0.626 | -1.86
LYCEICGFWCTQKGNLLRHIKL [46L_47Y_49E_50I_52G_53F_54W_55C_67L_, Q9UKT9] | 1.69 | 1.16 | 1.94 | 0.136
FHCEICGAGFTQKGNLLRHIKL [46F_47H_49E_50I_52G_53A_54G_55F_67L_, Q9UKT9] | 3.51 | 1.13 | 1.93 | -0.622
FTCEICGAGFTQKGNLLRHIKL [46F_47T_49E_50I_52G_53A_54G_55F_67L_, Q9UKT9] | 2.35 | 2.19 | 2.28 | 2.27
FRCEICGAGFTQKGNLLRHIKL [46F_47R_49E_50I_52G_53A_54G_55F_67L_, Q9UKT9] | 2.78 | 1.83 | 2.46 | 1.7
FNCEQCGAGFTQKGNLLRHIKL [46F_47N_49E_50Q_52G_53A_54G_55F_67L_, Q9UKT9] | -0.14 | -2.54 | -2.33 | -2.8
FFCEICGAGFTQKGNLLRHIKL [46F_47F_49E_50I_52G_53A_54G_55F_67L_, Q9UKT9] | 3.51 | 2.9 | 1.61 | 0.677
FICEICGAGFTQKGNLLRHIKL [46F_47I_49E_50I_52G_53A_54G_55F_67L_, Q9UKT9] | 0.51 | 2.54 | 1.87 | 2.76
FNCEICGAGFTQKGNLLRHIKL [46F_47N_49E_50I_52G_53A_54G_55F_67L_, Q9UKT9] | 3.46 | 0.722 | -0.0429 | -0.254
FACEICGAGFTQKGNLLRHIKL [46F_47A_49E_50I_52G_53A_54G_55F_67L_, Q9UKT9] | 3.75 | 1.86 | 0.304 | 0.339
FDCEICGAGFTQKGNLLRHIKL [46F_47D_49E_50I_52G_53A_54G_55F_67L_, Q9UKT9] | 1.89 | -1.13 | -0.599 | -0.0656
FWCNICGAFFTQKGNLLRHIKL [46F_47W_49N_50I_52G_53A_54F_55F_67L_, Q9UKT9] | 1.6 | 2.32 | 0.971 | -0.294
FKCNVCGASFTQKGNLLRHIKL [46F_47K_49N_50V_52G_53A_54S_55F_67L_, Q9UKT9] | -1.29 | -2.06 | -3.02 | -1.88
FFCNQCGRKFTQKGNLLRHIKL [46F_47F_49N_50Q_52G_53R_54K_55F_67L_, Q9UKT9] | -2.1 | -2.17 | -2 | -2.57
FRCPVCGAFFTQKGNLLRHIKL [46F_47R_49P_50V_52G_53A_54F_55F_67L_, Q9UKT9] | -0.609 | -0.0858 | 1.19 | 1.19
LKCNQCGFCCTQKGNLLRHIKL [46L_47K_49N_50Q_52G_53F_54C_55C_67L_, Q9UKT9] | -2.31 | -2.82 | -2.5 | -1.52
